This is an account of results in ChEMBL document CHEMBL1157539, “Thousands of chemical starting points for antimalarial lead identification” (Nature, 2010).

Usually Inhibition stands for the share of the control response that was lost under treatment. A lower Inhibition goes with a response near the control.

Holding throughout (format): functional
The subject of experiment [1] is Plasmodium falciparum. Briefly: GSK_TCMDC: Inhibition of Plasmodium falciparum 3D7 in whole red blood cells, using parasite LDH activity as an index of growth. Test compounds present at 2uM.
Experiment [2] relates to Plasmodium falciparum. The experiment is described as follows: GSK_TCMDC: Inhibition of Plasmodium falciparum Dd2 in whole red blood cells, using parasite LDH activity as an index of growth. Test compounds present at 2uM.
The test system of a further experiment is HepG2. The experiment is described as follows: GSK_TCMDC: Percent inhibition of human HepG2 cell line. Test compounds present at 10uM.

Structures are written as SMILES.

Consider `c1nc(CCNc2nc(Nc3ccc4c(c3)OCO4)nc(NC3CCCC3)n2)c[nH]1`, for which the figures for the Inhibition with Plasmodium falciparum [1], with Plasmodium falciparum [2] and with HepG2 were 80%, 0% and 0%, respectively.

Consider `COc1cccc(CNC(=O)c2cccc(-c3ccc(CN4CCC(N5CCCC5)CC4)cc3)n2)c1.O=C(O)C(F)(F)F`, for which the Inhibition is 100% in the experiment on Plasmodium falciparum [1], 76% in the experiment on Plasmodium falciparum [2] and 16% in the experiment with HepG2.

`CCC(C)NS(=O)(=O)c1ccc2nc(Nc3ccc(C)c(Cl)c3)n(C(C)C(C)C)c2c1` (stereo not given): the Inhibition in the experiment with Plasmodium falciparum [1] is 98%; in the experiment on Plasmodium falciparum [2] it was 98%; in the experiment with HepG2 it was 22%.

Turning to `COc1ccc2nccc([C@@H](O)CN3CCC(NC(=O)c4ccc5cc[nH]c5c4)CC3)c2c1.CS(=O)(=O)O`, the Inhibition amounted to 91% with Plasmodium falciparum [1], 23% in the experiment with Plasmodium falciparum [2] and 21% in the experiment with HepG2.

As for `COc1ccccc1-n1c(SCC(=O)c2ccc3c(c2)CC(=O)N3C)nnc1-c1cccs1`, the Inhibition in the experiment with Plasmodium falciparum [1] is on record as 95%; in the experiment with Plasmodium falciparum [2] it was 55%; in the experiment with HepG2, 7%.

For the compound `Cc1cc(NCCC(=O)Nc2ccccc2)nc(NCCc2cccs2)n1.O=C(O)C(F)(F)F`, the Inhibition is given as 99% in the experiment on Plasmodium falciparum [1], 20% in the experiment with Plasmodium falciparum [2] and 26% with HepG2.

Turning to `Cl.Cn1nc(C(F)(F)F)cc1-c1ccc(C(=O)Nc2ccc3c(c2)CNCC3(C)C)s1`, the Inhibition in the experiment on Plasmodium falciparum [1] stood at 88%; with Plasmodium falciparum [2], 36%; with HepG2 it was 10%.

`CCc1cccc2c(C#N)cn(CC(=O)NCCc3ccccc3)c12`: the Inhibition with Plasmodium falciparum [1] worked out at 95%; in the experiment with Plasmodium falciparum [2], 64%; in the experiment on HepG2, 1%.

As to `Cc1[nH]c(/C=C2\C(=O)Nc3ccc(S(=O)(=O)Cc4c(Cl)cccc4Cl)cc32)c(C)c1C(=O)N1CCC[C@@H]1CN1CCCC1` [PHA-665752], the Inhibition was found to be 85% with Plasmodium falciparum [1], 92% in the experiment on Plasmodium falciparum [2] and 33% in the experiment on HepG2.

Regarding `O=C(Nc1cccc(CN2CCCN(Cc3ccc(O)cc3)CC2)c1)c1cc(F)cc(F)c1.O=C(O)C(F)(F)F`, the Inhibition in the experiment with Plasmodium falciparum [1] was 100%; in the experiment with Plasmodium falciparum [2] it was 13%; in the experiment with HepG2 it was 15%.
